# FBW7 activator – activators of human E3 ligase FBW7; 0.13% of 650,000 active; normalized activity (activation), % at 26.1 µM; AID 1259310; AlphaScreen FBW7–phospho-cyclin E peptide binding, activator screen; in the data active means normalized activity above about 1.9%;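 further: purified mutant Fbw7 with reduced substrate affinity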
# MITF primary – inhibitors of human MITF; O75030; AlphaScreen MITF homodimerization, bead proximity signal; inhibition, % at 2.6 µM; 0.91% of 650,000 active; AID 1259374; in the data active means inhibition above about 50%;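 further: 0% = vehicle wells with protein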
# Target sequence (O75030 whole entry, looked up): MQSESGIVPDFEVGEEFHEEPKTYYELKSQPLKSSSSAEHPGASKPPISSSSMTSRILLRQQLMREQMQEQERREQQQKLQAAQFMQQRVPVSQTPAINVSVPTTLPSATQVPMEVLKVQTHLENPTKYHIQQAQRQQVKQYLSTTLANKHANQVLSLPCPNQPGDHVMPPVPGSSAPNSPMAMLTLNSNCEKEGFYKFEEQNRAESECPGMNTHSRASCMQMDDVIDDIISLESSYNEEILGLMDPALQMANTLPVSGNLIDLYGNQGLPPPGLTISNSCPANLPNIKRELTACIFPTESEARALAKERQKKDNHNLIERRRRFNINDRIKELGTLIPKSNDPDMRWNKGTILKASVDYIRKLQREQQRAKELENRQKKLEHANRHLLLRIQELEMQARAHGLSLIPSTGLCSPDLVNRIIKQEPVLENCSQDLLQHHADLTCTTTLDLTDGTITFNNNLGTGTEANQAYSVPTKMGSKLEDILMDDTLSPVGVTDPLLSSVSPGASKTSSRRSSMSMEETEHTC
# TEAD-YAP inh – TEAD-YAP interaction inhibition; HEK-TIYL cells, TEAD-Gal4/YAP UAS-luciferase luminescence; inhibition, % at 9.12 µM; 1.4% of 640,000 active; AID 1259422; in the data active means inhibition above about 32%;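 further: 0% = median of test compound wells and 100% = reference inhibitor wells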
# GPR151 activ – human GPR151 activation | PathHunter beta-arrestin GPR151 cells, luminescence | 1% of 650,000 active | activation, % at 11.2 µM; in the data active means activation above about 4.9%;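 further: 0% = median of compound wells and 100% = cells with positive control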
# MITF inh conf – human MITF inhibition, confirmation; 16% of 4,700 active; inhibition, % at 2.6 µM; shares compounds with MITF primary; AlphaScreen MITF homodimerization, biotin/His-MITF beads;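 active means inhibition above a cutoff derived from the DMSO control wells, cut at about 28% in these data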;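 further: 0% = MITF dimer wells with DMSO only; inhibitors lower the bead chemiluminescence by keeping MITF from dimerizing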
# AS interf DR – optically interferes with AlphaScreen signal in dose response; shares compounds with MITF primary; AlphaScreen optical interference counterscreen, cell-free; IC50, µM; 6% of 480 active; call rule not given here
# AS interf ctr – AlphaScreen optical interference, counter-screen; 7.6% of 4,700 active; shares compounds with MITF primary; inhibition, % at 2.6 µM; LysRS AlphaScreen counterscreen, signal interference, triplicate; AID 1259376;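 active means inhibition above a cutoff derived from the DMSO control wells, cut at about 30% in these data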
# * marks the source's active call; other numbers are inactive results; x = not tested or not shown. Most compounds without a hit are left out; they make up all but 3.4% or so of the library.
SMILES,FBW7 activator,MITF primary,TEAD-YAP inh,GPR151 activ,MITF inh conf,AS interf ctr,others
COc1ccc(Br)c(C(=O)N/C(=C/c2cccc([N+](=O)[O-])c2)C(=O)Nc2cc(Cl)ccc2C)c1,0,-7,10,0,x,x,
Cc1cc(OCCCCNCCO)ccc1C(C)C,0,62*,3,-1,-12,-3,
COc1ccc(CN2CCN(S(=O)(=O)c3ccc([N+](=O)[O-])cc3)CC2)cc1OCc1ccccc1,0,52*,30,1,14,23,
COc1cccc(-c2cc(C(=O)N3CCOCC3)c3ccccc3n2)c1,0,-2,11,0,x,x,
COc1cccc(C(=O)NC(=S)N2CCN(c3ccc([N+](=O)[O-])cc3)CC2)c1,0,72*,2,0,5,33*,
Cc1c(C(=O)NCCN2CCOCC2)oc2ccc3c(c12)C(=O)CC1(CCCCC1)O3,0,-10,3,-1,x,x,
O=C(CNCCC1=CCCCC1)Nc1ccccc1N1CCOCC1,0,77*,0,-1,-15,1,
O=C1CC(c2nc3ccccc3[nH]2)CN1c1ccccc1Cl (stereo not drawn),0,9,-7,1,x,x,
CSc1ccc(CN2CCN(CCCc3ccccc3)CC2)cc1,0,64*,1,4,0,3,
CC(=O)Nc1ccc(NC(=O)Cc2ccc(Br)cc2)cc1,0,58*,-7,-1,19,8,
CS(=O)(=O)Nc1ccccc1Cc1ccccc1,0,6,7,1,x,x,
Cc1ccccc1NC(=O)C1CCCN1C(=O)Nc1ccccc1 (stereo not drawn),0,15,10,-1,x,x,
COc1ccc(CCC(=O)N2CCC(Cn3c(C)nc4ccccc43)CC2)cc1,-1,78*,15,1,16,18,
COCCNc1ncnc2ccccc12,0,0,16,1,x,x,
CCc1ccccc1NC(=O)COc1ccc(C)cc1,0,17,-25,1,x,x,
COc1ccc(-c2nsc3c(N4CCCCC4C)ncnc23)cc1 (stereo not drawn),0,10,93*,-1,x,x,
CCOc1ccc(-c2cn3c4ccccc4n(CCN(CC)CC)c3n2)cc1,1,16,-10,0,x,x,
Cc1sc2nc(SCC(=O)NC3CCCC3)nc(N)c2c1C,0,-1,-5,0,x,x,
O=C(NC1CCS(=O)(=O)C1)c1ccccc1Br (stereo not drawn),0,51*,-5,1,10,-6,
O=C(O)CCC(=O)N1CCc2cc(S(=O)(=O)NCC3CCCO3)ccc21 (stereo not drawn),0,-5,-2,0,x,x,
CCCOc1ccc(C(Nc2ccccn2)c2ccc3cccnc3c2O)cc1 (stereo not drawn),0,19,21,-2,x,x,
C/C=C/c1ccc(OCCCCn2cncn2)c(OC)c1,0,55*,2,2,-10,-8,
O=[N+]([O-])c1cc(/C=N/Nc2ccccn2)c(O)c([N+](=O)[O-])c1,0,14,-3,0,x,x,
CC(=O)Nc1ccc(Nc2nc(-c3c(C)nc4ccccn34)cs2)cc1,0,-6,50*,0,x,x,
Cc1ccc(-n2cc(C(=O)N3CCC(C)CC3)c3ccccc3c2=O)cc1C,0,4,6,0,x,x,
SMILES,FBW7 activator,MITF primary,TEAD-YAP inh,GPR151 activ,MITF inh conf,AS interf ctr,others
CC1CCC(NC(=O)COc2ccc(Cl)cc2Cl)(C(=O)Nc2cccc(Cl)c2)CC1 (stereo not drawn),0,-5,-3,0,x,x,
C=CCn1c(SCC2OCCO2)nc2cc(C(=O)NCc3ccco3)ccc2c1=O,0,67*,20,0,-4,1,
CCOc1ccccc1NC(=O)CSc1ncnc2c1cnn2-c1ccc(C)cc1C,0,17,8,-1,x,x,
COC(=O)C1=CN(C)C=C(C(=O)OC)C1c1ccc(OCc2ccccc2)c(OC)c1,0,-5,-18,2,x,x,
COc1ccc(CC(=O)Nc2ccc3c(c2)OCCO3)cc1OC,0,11,1,0,x,x,
Ic1ccc(OCCNC2CCCC2)cc1,0,59*,12,-1,-19,-3,
Cc1ncc(CO)c(/C=N/NC(=O)c2ccc([N+](=O)[O-])cc2Cl)c1O,0,67*,10,-1,13,96*,
Cc1cc(C(=O)N/N=C/c2c(O)ccc3cc([N+](=O)[O-])ccc23)n[nH]1,0,2,0,-1,x,x,
